The results in this text go back to paper PMC7862700, “An all-to-all approach to the identification of sequence-specific readers for epigenetic DNA modifications on cytosine”.

Experiment in all cases: DAPPL (digital affinity profiling via proximity ligation, sequencing); 10 mM Tris-HCl pH 7.5, 50 mM NaCl, 1 mM DTT, 4% glycerol, room temperature, 30 min; GST-TFs on glutathione beads, 16-mer random dsDNA library, 0.1% formaldehyde crosslink after washing; high values mean tight binding
The target of experiment [1] is T1, FEV (Homo sapiens, UniProt Q99581 1-238).
T1 sequence: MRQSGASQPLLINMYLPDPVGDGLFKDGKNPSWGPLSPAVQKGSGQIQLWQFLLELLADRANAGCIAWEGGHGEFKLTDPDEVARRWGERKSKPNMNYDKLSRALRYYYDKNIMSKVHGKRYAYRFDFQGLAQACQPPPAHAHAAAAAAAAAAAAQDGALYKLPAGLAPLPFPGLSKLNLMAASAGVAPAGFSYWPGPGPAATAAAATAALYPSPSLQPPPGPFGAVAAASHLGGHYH
As to conditions: protein: recombinant; tags: N-terminal GST; dsDNA, one strand shown. The gist of the method:
(§1)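 In yeast, human transcription factors were expressed with a GST fusion, then pulled down on glutathione beads and given DNA barcodes. Pooled with a tag-only sample, they were exposed to 200 nmole of a 16-mer random double-stranded DNA library (Tris/NaCl/DTT/glycerol buffer, room temperature, 30 min), washed, crosslinked with 0.1% formaldehyde, proximity-ligated using BsaI/T4 ligase for 1 h at 37 °C, PCR-amplified and read on an Illumina NextSeq500. Each hexamer's frequency of reads for a factor, divided by the matching frequency for the tag-only sample, gives the binding signal.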

The target of experiment [2] is ETV5 (Homo sapiens, UniProt P41161 1-510). As to conditions: protein: recombinant; tags: N-terminal GST; dsDNA, one strand shown. The gist of the method:
as §1

Experiment [3] concerns the target HSF1 (Homo sapiens, UniProt Q00613 1-529). The note with it: protein: recombinant; tags: N-terminal GST; chain copies: 3; dsDNA, one strand shown. Summed up:
as §1

In experiment [4] the target is T2, SPIC (Homo sapiens, UniProt Q8N5J4 1-248).
T2 sequence: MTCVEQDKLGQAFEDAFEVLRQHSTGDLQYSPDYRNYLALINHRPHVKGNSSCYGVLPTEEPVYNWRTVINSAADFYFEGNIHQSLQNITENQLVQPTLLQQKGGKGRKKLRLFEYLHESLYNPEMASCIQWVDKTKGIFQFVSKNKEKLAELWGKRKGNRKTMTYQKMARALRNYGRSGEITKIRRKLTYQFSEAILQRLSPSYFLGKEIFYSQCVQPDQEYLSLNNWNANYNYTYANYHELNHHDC
As to conditions: protein: recombinant; tags: N-terminal GST; dsDNA, one strand shown. The gist of the method:
as §1

Experiment [5] has as its target ELF4 (Homo sapiens, UniProt Q99607 1-663). The note with it: protein: recombinant; tags: N-terminal GST; dsDNA, one strand shown. Summed up:
as §1

Experiment [6] deals with T3, ELK4 (Homo sapiens, UniProt P28324-2 1-405).
T3 sequence: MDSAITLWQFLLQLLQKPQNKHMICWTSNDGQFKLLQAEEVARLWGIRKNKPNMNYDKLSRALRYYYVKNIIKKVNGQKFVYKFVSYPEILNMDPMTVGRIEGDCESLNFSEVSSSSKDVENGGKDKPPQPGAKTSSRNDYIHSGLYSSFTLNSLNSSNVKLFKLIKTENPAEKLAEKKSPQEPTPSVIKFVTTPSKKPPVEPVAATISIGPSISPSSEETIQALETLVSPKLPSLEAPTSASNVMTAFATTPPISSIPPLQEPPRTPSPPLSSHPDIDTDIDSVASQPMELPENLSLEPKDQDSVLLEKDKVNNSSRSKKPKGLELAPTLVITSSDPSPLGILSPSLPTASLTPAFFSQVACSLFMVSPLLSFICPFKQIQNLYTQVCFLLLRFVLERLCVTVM
The note with it: protein: recombinant; tags: N-terminal GST; dsDNA, one strand shown. The gist of the method: as §1

The target in experiment [7] is T4, ETV2 (Homo sapiens, UniProt O00321 1-342).
T4 sequence: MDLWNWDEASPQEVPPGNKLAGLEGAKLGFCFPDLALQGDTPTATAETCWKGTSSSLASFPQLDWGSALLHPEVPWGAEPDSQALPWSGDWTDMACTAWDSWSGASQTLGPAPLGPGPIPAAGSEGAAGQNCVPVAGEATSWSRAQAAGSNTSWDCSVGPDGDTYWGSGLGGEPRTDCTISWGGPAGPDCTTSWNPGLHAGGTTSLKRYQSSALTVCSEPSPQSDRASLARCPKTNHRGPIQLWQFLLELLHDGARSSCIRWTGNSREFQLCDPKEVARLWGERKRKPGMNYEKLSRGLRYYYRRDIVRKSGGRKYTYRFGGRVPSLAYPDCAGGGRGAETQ
The note with it: protein: recombinant; tags: N-terminal GST; dsDNA, one strand shown. The gist of the method:
as §1

Experiment [8] addresses T5, ELF3 (Homo sapiens, UniProt P78545 1-371).
T5 sequence: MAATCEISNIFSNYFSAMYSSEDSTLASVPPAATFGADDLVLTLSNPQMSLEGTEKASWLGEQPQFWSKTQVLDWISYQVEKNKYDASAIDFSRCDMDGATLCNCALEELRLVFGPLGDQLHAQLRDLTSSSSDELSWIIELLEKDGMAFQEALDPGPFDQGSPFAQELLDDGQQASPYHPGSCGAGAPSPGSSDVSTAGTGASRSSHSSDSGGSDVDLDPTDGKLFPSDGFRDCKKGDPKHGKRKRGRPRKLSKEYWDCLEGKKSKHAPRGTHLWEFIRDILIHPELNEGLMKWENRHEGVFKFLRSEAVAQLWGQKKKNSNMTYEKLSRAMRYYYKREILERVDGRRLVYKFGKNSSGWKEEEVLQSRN
As to conditions: protein: recombinant; tags: N-terminal GST; dsDNA, one strand shown. Summed up: as §1

Experiment [9] addresses CRX (Homo sapiens, UniProt O43186 1-299). The note with it: protein: recombinant; tags: N-terminal GST; dsDNA, one strand shown. The gist of the method: as §1
Experiment [10] concerns the target ETV1 (Homo sapiens, UniProt P50549 1-477). As to conditions: protein: recombinant; tags: N-terminal GST; dsDNA, one strand shown. Summed up:
as §1

Chain of CRX (O43186 whole entry): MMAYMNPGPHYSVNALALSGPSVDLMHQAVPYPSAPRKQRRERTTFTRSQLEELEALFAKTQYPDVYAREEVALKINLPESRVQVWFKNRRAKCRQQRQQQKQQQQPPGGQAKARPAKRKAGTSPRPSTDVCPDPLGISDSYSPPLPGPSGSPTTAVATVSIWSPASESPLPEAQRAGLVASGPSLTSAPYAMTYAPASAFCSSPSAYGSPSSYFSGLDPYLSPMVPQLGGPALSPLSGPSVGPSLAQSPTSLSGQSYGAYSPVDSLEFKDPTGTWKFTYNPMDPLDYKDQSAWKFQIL
Chain of ETV1 (P50549 whole entry): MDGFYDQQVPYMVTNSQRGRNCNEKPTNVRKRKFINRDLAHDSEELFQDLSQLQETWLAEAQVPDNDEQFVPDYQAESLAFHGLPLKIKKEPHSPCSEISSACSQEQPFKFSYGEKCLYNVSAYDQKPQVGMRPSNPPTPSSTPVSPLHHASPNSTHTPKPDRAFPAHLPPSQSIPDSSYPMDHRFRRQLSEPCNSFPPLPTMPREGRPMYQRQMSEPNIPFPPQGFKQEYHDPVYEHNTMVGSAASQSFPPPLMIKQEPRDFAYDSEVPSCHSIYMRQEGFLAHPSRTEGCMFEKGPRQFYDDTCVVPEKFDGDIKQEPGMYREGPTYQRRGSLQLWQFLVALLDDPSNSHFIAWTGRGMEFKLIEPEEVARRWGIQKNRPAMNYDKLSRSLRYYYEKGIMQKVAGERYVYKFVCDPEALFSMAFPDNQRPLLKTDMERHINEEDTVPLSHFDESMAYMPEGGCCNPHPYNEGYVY
Chain of ELF4 (Q99607 whole entry): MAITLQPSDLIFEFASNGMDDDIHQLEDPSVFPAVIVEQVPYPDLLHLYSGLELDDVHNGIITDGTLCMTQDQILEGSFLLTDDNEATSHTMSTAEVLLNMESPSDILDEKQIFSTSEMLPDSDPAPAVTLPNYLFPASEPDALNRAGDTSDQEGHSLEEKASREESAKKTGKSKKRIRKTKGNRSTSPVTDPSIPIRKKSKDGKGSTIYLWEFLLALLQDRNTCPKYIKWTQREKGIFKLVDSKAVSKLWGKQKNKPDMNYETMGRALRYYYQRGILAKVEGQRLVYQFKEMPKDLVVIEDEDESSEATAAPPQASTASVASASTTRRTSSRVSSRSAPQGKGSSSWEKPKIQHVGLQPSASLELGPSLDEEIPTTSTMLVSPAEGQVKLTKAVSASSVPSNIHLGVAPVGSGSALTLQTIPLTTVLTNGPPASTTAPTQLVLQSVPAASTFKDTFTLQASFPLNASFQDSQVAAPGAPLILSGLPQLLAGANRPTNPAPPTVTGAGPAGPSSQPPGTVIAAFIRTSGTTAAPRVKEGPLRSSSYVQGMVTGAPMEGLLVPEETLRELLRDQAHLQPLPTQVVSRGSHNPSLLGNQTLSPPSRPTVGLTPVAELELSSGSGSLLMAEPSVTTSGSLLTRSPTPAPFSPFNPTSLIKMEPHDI
Chain of HSF1 (Q00613 whole entry): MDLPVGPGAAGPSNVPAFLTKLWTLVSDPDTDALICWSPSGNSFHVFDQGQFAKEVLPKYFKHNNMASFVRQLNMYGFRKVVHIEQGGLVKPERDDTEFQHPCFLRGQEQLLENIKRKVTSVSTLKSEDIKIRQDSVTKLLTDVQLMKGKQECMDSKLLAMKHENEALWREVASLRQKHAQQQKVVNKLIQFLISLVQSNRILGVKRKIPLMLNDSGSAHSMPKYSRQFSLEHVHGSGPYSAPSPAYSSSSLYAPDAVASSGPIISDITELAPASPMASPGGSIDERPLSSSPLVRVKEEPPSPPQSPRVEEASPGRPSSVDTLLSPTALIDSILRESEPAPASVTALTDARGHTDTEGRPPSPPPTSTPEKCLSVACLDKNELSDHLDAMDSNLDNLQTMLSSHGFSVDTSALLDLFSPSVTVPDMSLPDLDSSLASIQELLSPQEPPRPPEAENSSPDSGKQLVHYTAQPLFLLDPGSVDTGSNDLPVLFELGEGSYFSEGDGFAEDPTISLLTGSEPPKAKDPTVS
Chain of ETV5 (P41161 whole entry): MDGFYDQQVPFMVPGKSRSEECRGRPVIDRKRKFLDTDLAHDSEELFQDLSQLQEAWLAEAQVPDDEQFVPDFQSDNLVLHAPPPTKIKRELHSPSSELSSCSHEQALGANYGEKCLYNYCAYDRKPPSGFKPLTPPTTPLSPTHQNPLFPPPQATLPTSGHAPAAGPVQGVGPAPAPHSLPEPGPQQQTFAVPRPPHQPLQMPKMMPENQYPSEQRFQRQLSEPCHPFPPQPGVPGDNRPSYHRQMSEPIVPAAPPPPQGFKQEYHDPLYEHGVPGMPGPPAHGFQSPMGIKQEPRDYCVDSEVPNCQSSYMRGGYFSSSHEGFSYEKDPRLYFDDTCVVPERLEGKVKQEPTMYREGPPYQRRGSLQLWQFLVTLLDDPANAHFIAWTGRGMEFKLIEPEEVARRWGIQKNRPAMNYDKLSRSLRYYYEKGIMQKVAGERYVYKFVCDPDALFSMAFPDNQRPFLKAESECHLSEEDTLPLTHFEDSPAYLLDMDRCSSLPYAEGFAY

Regarding TCGTTC, the binding signal in [1] is 1.23 fold enrichment (6-mer frequency, TF over GST control); in [2], 1.29 fold enrichment (6-mer frequency, TF over GST control); in experiment [3] it was 1.39 fold enrichment (6-mer frequency, TF over GST control); in experiment [4], 1.23 fold enrichment (6-mer frequency, TF over GST control); in experiment [5], 1.31 fold enrichment (6-mer frequency, TF over GST control); in experiment [6], 1.39 fold enrichment (6-mer frequency, TF over GST control). Moreover, the binding signal in experiment [7] was 1.37 fold enrichment (6-mer frequency, TF over GST control); in experiment [8], 1.15 fold enrichment (6-mer frequency, TF over GST control); in [9], 1.04 fold enrichment (6-mer frequency, TF over GST control); in [10], 1.2 fold enrichment (6-mer frequency, TF over GST control).
